Where “and” joins values, the source holds several entries; their conditions need not be identical. Identical values can stand only once. The campaign covered roughly 5,500 compounds. About 2,000 (36%) were called active. Roughly 18% stayed inconclusive and do not appear here. Rule as the data show it: active = normalized growth mostly below about 0.91 (no sharp cut-off); inconclusive = no clear call, values can overlap the other calls; inactive = mostly above about 0.92. The list shows a part of the results.
Assay: chemical genetic growth profiling, strain panel (AID 1159580);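 also: tested at 20 µM; growth read once vehicle control cultures reached saturation at 30 °C; 1 = growth at the plate median or of vehicle wells; lower values mean less growth of the strain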
Details: S. cerevisiae deletion strains, growth OD

Measured: normalized growth

CC(C)CC1C(=O)N2CCC[C@H]2C2(O)O[C@](NC(=O)C3C=C4c5cccc6[nH]c(Br)c(c56)C[C@H]4N(C)C3)(C(C)C)C(=O)N12 (stereo partly specified)
inactive: locus YAL013W, strain DEP1, stronger effect = lower value 0.989 | locus YAL021C, strain ccr4, stronger effect = lower value 0.976 | locus YAL026C, strain drs2, stronger effect = lower value 0.991 | locus YAL030W, strain snc1, stronger effect = lower value 0.998 | locus YBL061C, strain skt5, stronger effect = lower value 0.987 | locus YBR009C, strain hhf1, stronger effect = lower value 0.996 | locus YBR021W, strain FUR4, stronger effect = lower value 0.996 | locus YBR023C, strain chs3, stronger effect = lower value 0.992 | locus YBR171W, strain sec66, stronger effect = lower value 0.981 | locus YBR229C, strain ROT2, stronger effect = lower value 0.993 | locus YBR231C, strain swc5, stronger effect = lower value 0.968 | locus YBR279W, strain paf1, stronger effect = lower value 0.988 | locus YCL011C, strain gbp2, stronger effect = lower value 0.976 | locus YCL016C, strain dcc1, stronger effect = lower value 0.995 | locus YCL029C, strain bik1, stronger effect = lower value 0.961 | locus YCL069W, strain vba3, stronger effect = lower value 0.997 | locus YCR088W, strain abp1, stronger effect = lower value 0.99 | locus YDL005C, strain med2, stronger effect = lower value 0.987 | locus YDL035C, strain GPR1, stronger effect = lower value 0.993 | locus YDL040C, strain nat1, stronger effect = lower value 0.984 | locus YDL074C, strain BRE1, stronger effect = lower value 0.974 | locus YDL101C, strain DUN1, stronger effect = lower value 0.988 | locus YDL134C, strain PPH21, stronger effect = lower value 0.992 | locus YDL185W, strain tfp1, stronger effect = lower value 0.947 | locus YDL192W, strain arf1, stronger effect = lower value 0.965 | locus YDR001C, strain nth1, stronger effect = lower value 0.972 | locus YDR069C, strain doa4, stronger effect = lower value 0.983 | locus YDR101C, strain arx1, stronger effect = lower value 0.984 | locus YDR137W, strain rgp1, stronger effect = lower value 0.885 | locus YDR150W, strain NUM1, stronger effect = lower value 0.976 | locus YDR159W, strain sac3, stronger effect = lower value 0.989 | locus YDR162C, strain NBP2, stronger effect = lower value 0.989 | locus YDR195W, strain ref2 0.962 | locus YDR297W, strain sur2, stronger effect = lower value 0.976 | locus YDR318W, strain mcm21, stronger effect = lower value 0.977 | locus YDR334W, strain swr1, stronger effect = lower value 0.973 | locus YDR335W, strain msn5, stronger effect = lower value 0.995 | locus YDR388W, stronger effect = lower value 0.989 | locus YDR392W, strain spt3, stronger effect = lower value 0.959 | locus YDR502C, strain sam2, stronger effect = lower value 0.972 | locus YEL003W, strain gim4, stronger effect = lower value 0.981 | locus YEL037C, strain rad23, stronger effect = lower value 0.989 | locus YEL061C, strain CIN8 (second series), stronger effect = lower value 0.995 | locus YEL061C, strain CIN8, stronger effect = lower value 0.982 | locus YER015W, strain faa2, stronger effect = lower value 0.972 | locus YER016W, strain bim1, stronger effect = lower value 0.982 | locus YER110C, stronger effect = lower value 0.964 | locus YER111C, strain swi4, stronger effect = lower value 0.993 | locus YER155C, strain BEM2 (second series), stronger effect = lower value 0.973 | locus YER155C, strain BEM2, stronger effect = lower value 0.985 | locus YER167W, strain BCK2, stronger effect = lower value 0.961 | locus YFR010W, strain ubp6, stronger effect = lower value 1.01 | locus YGL078C, strain dbp3, stronger effect = lower value 0.965 | locus YGL086W, strain mad1, stronger effect = lower value 0.97 | locus YGL167C, strain pmr1, stronger effect = lower value 0.974 | locus YGL173C, strain kem1, stronger effect = lower value 1 | locus YGL227W, strain vid30, stronger effect = lower value 0.994 | locus YGL240W, strain doc1, stronger effect = lower value 0.943 | locus YGL248W, strain PDE1, stronger effect = lower value 0.987 | locus YGL253W, strain hxk2, stronger effect = lower value 0.993 | locus YGR078C, strain PAC10, stronger effect = lower value 0.989 | locus YGR135W, strain pre9, stronger effect = lower value 0.982 | locus YGR229C, strain SMI1, stronger effect = lower value 1.01 | locus YGR252W, strain gcn5, stronger effect = lower value 1.14 | locus YHR013C, strain ard1, stronger effect = lower value 0.945 | locus YHR027C, strain rpn1, stronger effect = lower value 0.962 | locus YHR030C, strain SLT2, stronger effect = lower value 0.981 and 0.978 | locus YHR079C, strain IRE1 (second series), stronger effect = lower value 0.982 | locus YHR079C, strain IRE1, stronger effect = lower value 0.986 | locus YHR094C, strain hxt1, stronger effect = lower value 0.966 | locus YHR129C, strain ARP1, stronger effect = lower value 0.985 | locus YHR142W, strain chs7, stronger effect = lower value 1.01 | locus YHR200W, strain rpn10, stronger effect = lower value 0.976 | locus YIL066C, strain RNR3, stronger effect = lower value 0.981 | locus YIL073C, strain SPO22, stronger effect = lower value 0.925 | locus YIL125W, strain kgd1, stronger effect = lower value 0.965 | locus YIR030C, strain dcg1, stronger effect = lower value 0.987 | locus YJL092W, strain hpr5, stronger effect = lower value 0.968 | locus YJL095W, strain BCK1 (second series), stronger effect = lower value 0.999 | locus YJL095W, strain BCK1, stronger effect = lower value 0.971 and 0.976 | locus YJL115W, strain asf1, stronger effect = lower value 0.958 | locus YJL129C, strain trk1, stronger effect = lower value 0.957 | locus YJL134W, strain LCB3, stronger effect = lower value 0.983 | locus YJL154C, strain vps35, stronger effect = lower value 0.979 | locus YJL164C, strain tpk1, stronger effect = lower value 0.997 | locus YJL166W, strain qcr8, stronger effect = lower value 0.996 | locus YJL168C, strain set2, stronger effect = lower value 0.977 | locus YJL187C, strain SWE1 (second series), stronger effect = lower value 0.979 | locus YJR043C, strain POL32, stronger effect = lower value 0.995 | locus YJR066W, strain TOR1, stronger effect = lower value 0.993 | locus YJR075W, strain HOC1, stronger effect = lower value 0.992
